{"source": "PubChem BioAssay (NCI)", "note": "About 83,000 compounds went through this panel and 20% of them were active in at least one assay; those are over-represented in the sample as a whole.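 Negative percent growth values reflect cell death: -40 means 40% of the cells present at the start died, and -100 means all died.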 A number with no mark means an inactive call. Activity calls are given as the source filed them.", "data": [{"tested_on": "SK-MEL-2 melanoma", "assay": "NCI-60 one-dose screen, 48 h (100 = growth as untreated, 0 = no growth, -100 = all killed)", "settings": "10 µM unless noted", "procedure": "Growth inhibition of the SK-MEL-2 human tumor cell line is measured as a screen for anti-cancer activity. Cells are grown in 96 well plates and exposed to the test compound for 48 hours. Compounds are tested at a single concentration, which is 10^-5 M for most compounds. The reported endpoint is percent growth (GI% or GIPRCNT), where numbers from 0 - 100% represent growth inhibition, and numbers from -100% - 0 represent cell death. For example, a value of 40 represents 60% growth inhibition. A value of 0 means no net growth occurred over the course of the experiment. A value of -40 indicates 40% of cells at the beginning of the experiment died by the end of the experiment. A value of -100 means all cells are dead at the end of the experiment.\nNCI-60 Human Tumor Cell Lines Screen was performed using the standard one-dose NCI protocol, which is described in more detail at https://dtp.cancer.gov/discovery_development/nci-60/default.htm.\nCompounds with GIPRCNT values below 10 were considered active. Activity score was based on GIPRCNT using the following formula: […]\nScore is 0 for GIPRCNT values of 100 or above, 50 for GIPRCNT values of 0, and 100 for GIPRCNT values of -100.", "values": [{"compound": "Cc1ccc(N)c(S(=O)(=O)O)c1", "growth": "84.3%"}, {"compound": "O=CNCCc1ccccc1", "growth": "105%"}, {"compound": "CCCOCc1cn[nH]n1", "growth": "104%"}, {"compound": "CCCCN(C=S)CCCC", "growth": "91.8%"}, {"compound": "Oc1cccnc1CN1CCCC1", "growth": "108%"}, {"compound": "Nc1cc2c(cc1Cl)C(=O)c1ccccc1C2=O", "growth": "111%"}, {"compound": "CCOC(C=O)OCC", "growth": "102%"}, {"compound": "Cc1[nH]n(-c2ccccc2)c(=O)c1C=NC(=S)C(N)=S", "growth": "109%"}, {"compound": "CCOc1ccc(NC(=S)N2CCC(CCCC3CCN(C(=S)Nc4ccc(OCC)cc4)CC3)CC2)cc1", "growth": "104%"}, {"compound": "BrCc1cccc(C[P+](c2ccccc2)(c2ccccc2)c2ccccc2)c1", "growth": "70.4%"}, {"compound": "CC(=O)Nc1ccc(C(=O)c2ccc(S(=O)(=O)Nc3ccccc3)cc2)cc1", "growth": "80.6%"}, {"compound": "CCN(C(=O)Nc1ccccc1Cl)c1ccccc1", "growth": "114%"}, {"compound": "COC1CC(OC(=O)c2ccc([N+](=O)[O-])cc2)C(COC(=O)c2ccc([N+](=O)[O-])cc2)O1", "note": "(stereo not given)", "growth": "127%"}, {"compound": "CC(C)C1CCC(C)C(O)C1", "note": "(stereo not given)", "growth": "94.2%"}, {"compound": "CCOC(=O)c1cc(C)[nH]c(=O)c1C#N", "growth": "104%"}, {"compound": "COC1=C(OC)C(=O)C(SC/C=C(\\C)CCCC(C)CCCC(C)CCCC(C)C)=CC1=O", "note": "(stereo not given)", "growth": "-11.3% (active)"}, {"compound": "CC(O)C(F)(F)C(F)(F)C(F)(F)F", "note": "(stereo not given)", "growth": "111%"}, {"compound": "c1ccc2[nH]c(Cc3nc4ccccc4[nH]3)nc2c1", "growth": "121%"}, {"compound": "CCOC(=O)c1c(C)[nH]c(C)c1C=O", "growth": "102%"}, {"compound": "OCC(O)COc1ccc(Cl)cc1Cl", "note": "(stereo not given)", "growth": "97.4%"}, {"compound": "Cc1cc(C)cc(OCC(=O)O)c1", "growth": "91.4%"}, {"compound": "CC(C)(N)CO[C@H]1C[C@H]2CC[C@@]1(C)C2(C)C", "growth": "108%"}, {"compound": "COC(=O)c1cccc([N+](=O)[O-])c1", "growth": "94.1%"}, {"compound": "Cc1nc(C)c(C(=O)O)cc1C(=O)O", "growth": "114%"}, {"compound": "CCOP(=O)(OCC)/C(=C\\N1C(=O)CC(=O)NC1=S)C(=O)OC", "growth": "118%"}, {"compound": "Cc1ccc(C)c(CN(C)C)c1O", "growth": "143%"}, {"compound": "CCOC(=N)CC(=O)Nc1cccc(C)c1Cl", "growth": "118%"}, {"compound": "Cc1ccc(C)c2c1CCC2=O", "growth": "122%"}, {"compound": "OCc1cccnc1", "growth": "94%"}, {"compound": "COC(c1ccc2c(c1)OCO2)C(C)Br", "note": "(stereo not given)", "growth": "101%"}, {"compound": "C=COC(=O)CCOCC(CC)CCCC", "note": "(stereo not given)", "growth": "96.9%"}, {"compound": "CC(C)(C)CC1(C)NC(=O)NC1=O", "note": "(stereo not given)", "growth": "166%"}, {"compound": "C#CC(O)c1ccccc1", "note": "(stereo not given)", "growth": "106%"}, {"compound": "CN(C(=S)S(=O)(=O)C12CC3CC(CC(C3)C1)C2)c1ccccc1", "growth": "69.2%"}, {"compound": "COc1cc(-c2ccc(NC(=O)CC(C)=O)c(OC)c2)ccc1NC(=O)CC(C)=O", "growth": "108%"}, {"compound": "CC(=O)NNC(=S)N/C=C/c1c(C)ccc([N+](=O)[O-])c1[N+](=O)[O-]", "growth": "92.3%"}, {"compound": "Nc1cc(N)ncn1", "growth": "113%"}, {"compound": "C/C(O)=C(/C=N\\C(=S)Nc1ccc(S(=O)(=O)Nc2nccs2)cc1)C(=O)Nc1ccccc1C", "growth": "115%"}, {"compound": "ClCc1cccc2c(CCl)cccc12", "growth": "84.3%"}, {"compound": "Cc1ccc(S(=O)(=O)Oc2ccc3sc4c(CO)ccc(NCCN(C)C)c4c(=O)c3c2)cc1", "growth": "-86.6% [100 µM] (active)"}]}]}
